Data as given in PubChem BioAssay (NCI).
“And” between values parts separate entries of the source, which are not always exact repeats. Equal entries are not always repeated. The panel holds about 83,000 compounds, 20% with a hit somewhere; the sample as a whole holds those more often.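 Growth was measured after 48 h exposure to one concentration of compound in 96-well plates. Values under 10 count as active.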 A structure can be active in one record and inactive in another. The source made the active and inactive calls.

Tested on: MDA-MB-468 breast
Assay: NCI-60 one-dose screen, 48 h (100 = growth as untreated, 0 = no growth, -100 = all killed)
Conditions: 10 µM unless noted

| SMILES | growth |
| --- | --- |
| COc1ccc(N2CCN(C(=O)CSc3ccc(-c4nc5cc(C)c(C)cc5[nH]4)cn3)CC2)cc1 | 49.5% (inactive) |
| COc1ccc(/C=C/c2c(C(=O)/C=C/c3ccc(Cl)cc3)c(C)nc3ccccc23)cc1 | 34.7% (inactive) |
| CC1(C)CC(=O)c2c(ccc(C(=O)C[C@@H](N)CO)c2N)O1 | 5.3% (active) |
| Cc1ccc(S(=O)(=O)N/N=C2\CC3CCC2C3)cc1 (stereo not given) | 110% (inactive) |
| N#CC1C=CN(CC(N)=O)c2ccc3cccnc3c21 (stereo not given) | 96.2% (inactive) |
| Cc1ccc(OCCOCCOCCOCCOCCOc2ccc(C)n(O)c2=S)c(=S)n1O | -22.8% (active) |
| O=C(O)c1ccc(-c2nn(-c3ccc(C(=O)O)cc3)cc2CNc2ccc(Br)cc2)cc1 | 114% (inactive) |
| N#Cc1cnc2ccc(-c3cnc4n[nH]nc4c3)cc2c1N1CCc2cc(F)c(Cl)cc21 | -13.9% (active) |
| CC(C)(O)CC(=O)NCCn1ccc2ncnc(Nc3ccc(Oc4cccc(C(F)(F)F)c4)c(Cl)c3)c21 | -43.8% (active) |
| Nc1nc(=O)n([C@H]2C[C@H](O)[C@@H](CO)O2)cc1C=O | 107% (inactive) |
| O=C(CO)C(O)C(O)C(O)C(O)CO (stereo not given) | -18.1% (active) and 102% (inactive) |
| COc1cccc2c1C(=O)c1c(O)c3c(c(O)c1C2=O)CC(O)(/C(C)=N/NC(=O)CCCCC(=O)N/N=C(\C)C1(O)Cc2c(O)c4c(c(O)c2C(OC2CC(N)C(O)C(C)O2)C1)C(=O)c1c(OC)cccc1C4=O)CC3OC1CC(N)C(O)C(C)O1 (stereo not given) | -1.37% [5 µM] (active) |
| C#CC#CC#CC#CC#CC#CC#CC#CCC1OC[C@H](COC(=O)O[C@@H](C(=O)O[C@H]2C[C@@]3(O)[C@@H](OC(=O)c4ccccc4)[C@@H]4[C@]5(OC(C)=O)CO[C@@H]5C[C@H](O)[C@@]4(C)C(=O)[C@H](OC(C)=O)C(=C2C)C3(C)C)[C@@H](NC(=O)c2ccccc2)c2ccccc2)O1 (stereo not given in full) | 8.69% (active) |
| O=C(OCc1ccc2c(Cl)cc(Cl)c(O)c2n1)N1CCN(C(=O)c2cc3ccccc3[nH]2)CC1 | 10.3% (inactive) |
| Clc1ccc(Oc2ccc(Nc3ncnc4onc(-c5ccccc5)c34)cc2)c(Cl)c1 | 95.1% (inactive) |
| COc1ccc(-c2cc(C(=O)N3N=C(c4ccc(N)cc4)CC3c3ccccc3)c3ccccc3n2)cc1 (stereo not given) | 29.3% (inactive) |
| O=c1oc2ccc(-c3ccc(F)cc3F)cc2c(=O)n1-c1ccc(Br)cc1F | 47.3% (inactive) |
| COc1cc2nc(N3CCCC3)nc(NCC3CCCCC3)c2cc1OC | -41.2% (active) |
| COc1cc(/C=C/C(=O)c2cccc(-n3cc(-c4cc(OC)c(OC)c(OC)c4)[nH]c3=O)c2)cc(OC)c1OC | 27.7% (inactive) |
| CCOC(=O)c1c(NS(=O)(=O)c2ccc(C)cc2)sc2c1CCC1(C2)OCCO1 | 87.6% (inactive) |

| SMILES | growth |
| --- | --- |
| C[C@@H]1COCCN1c1cc(C2([S@](C)(=N)=O)CC2)nc(-c2ccnc3[nH]ccc23)n1 | 28.3% (inactive) |
| CN=C(N)N/N=C(\c1ccccc1)c1ccc(Br)cc1 | 1.8% (active) |
| COC(=O)c1ccc2c(c1)NC(=O)[C@@H]1CCCN21 | 109% (inactive) |
| c1ccc2c[n+](Cc3ccc4ccccc4n3)ccc2c1 | -0.701% (active) |
| CC(C)c1ccc(COCc2cc(CN3CCCC3)c(O)c3ncccc23)cc1 | -21.1% (active) |
| COc1cc(/C=C2\C(=O)N(CCCOc3cc(O)c4c(=O)cc(-c5ccccc5)oc4c3)c3ccccc32)cc(OC)c1O | 89.4% (inactive) |
| O=S(=O)(NCCCNc1nccc(-c2c(-c3cccc(O)c3)nc3occn23)n1)c1ccc(Cl)cc1 | 105% (inactive) |
| CC1(C)NCCC[C@]2(C)[C@H]3CC=C4[C@@H]5C[C@@](C)(CO)CC[C@]5(C)CC[C@@]4(C)[C@]3(C)CC[C@@H]12 | 67.6% (inactive) |
| C=C1C(=O)O[C@H]2[C@H]1CC/C(COC(=O)NC1CCC(O)CC1)=C\CC[C@@]1(C)O[C@@H]21 (stereo not given in full) | 37% (inactive) and 31.7% (inactive) |
| Cc1nc(-c2ccccc2)cc2c(O)c(C(=O)N/N=C/c3ccc(N(C)C)cc3)[nH]c(=O)c12 | 77.6% (inactive) |
| O=C(/C=C/c1cccc(O)c1)c1ccc(O)cc1 | 40.9% (inactive) |
| Cc1ncc([N+](=O)[O-])n1CCOc1ccc(C(=O)/C=C/c2ccc(C(F)(F)F)cc2)cc1 | 71.3% (inactive) |
| N=c1c(S(=O)(=O)c2ccccc2)cc2c(=O)n3ccccc3nc2n1CC1CCCO1 (stereo not given) | 121% (inactive) |
| COC1OCC(OS(=O)(=O)c2ccc(C)cc2)C(OC(=O)c2ccccc2)C1OC(=O)c1ccccc1 (stereo not given) | 13% (inactive) |
| Cn1cc(-c2ccc3ncc(-c4ccc(CC(=O)Nc5cc(C(C)(C)C)nn5C)cc4)cc3c2)cn1 | -2.1% [30 µM] (active) |
| Cn1cc(-c2nonc2-c2cn(C)c3ccc(Br)cc23)c2ccccc21 | 42.8% (inactive) |
| COCc1cc2c(cc1Br)OCO2 | 110% (inactive) |
| CCC(c1cccc(O)c1)C(CC)c1cccc(O)c1 (stereo not given) | 24.1% (inactive) |
| COc1ccc(NC(=O)CSc2nc(C)c(C(C)=O)n2-c2ccc([N+](=O)[O-])cc2)cc1 | 91.4% (inactive) |
| CCCCNc1nnc2n(Cc3ccccc3)c(=O)c3c4c(sc3n12)CCCC4 | 34.7% (inactive) |
